In PubChem BioAssay (NCI):
Compounds without any hit were thinned out: in the full panel of roughly 79,000, 15% have a hit. Active and inactive are the calls of the source. Cut-off read from the data, not from the text of the source: active = growth inhibition above about 70%; inactive = the rest.

Legend:
[1] = NCI Yeast Anticancer Drug Screen. Data for the rad52 strain (AID 147);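 note: 0% = growth of vehicle-treated control cultures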; details: S. cerevisiae rad52 mutant growth inhibition, active compounds read high
How it was run: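 Growth of repair-deficient yeast cells was compared between compound-treated and vehicle-treated cultures to give percent inhibition.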

[2] = NCI Yeast Anticancer Drug Screen. Data for the wt1 strain (AID 149);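 note: 0% = growth of vehicle-treated wt1 cultures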; details: S. cerevisiae wt1 strain (SPY 50644) growth inhibition, active compounds read high
How it was run: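 Measured: growth of wt1 yeast under compound versus vehicle treatment, reported as inhibition.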

[3] = NCI Yeast Anticancer Drug Screen. Data for the rad50EPP+ strain (AID 151);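 note: 0% = growth of vehicle-treated control cultures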; details: S. cerevisiae rad50 mutant strain, active compounds read high
How it was run: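 Measured: growth inhibition of rad50EPP+ yeast. Reference: vehicle-treated controls. Screen uses strains with defined genetic alterations in DNA damage repair or cell cycle control.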

[4] = NCI Yeast Anticancer Drug Screen. Data for the mgt1 strain (AID 153); details: S. cerevisiae mgt1 mutant growth inhibition, active compounds read high
How it was run: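 Compounds were applied to mgt1 mutant yeast, and growth was then compared against vehicle-treated control cultures to give percent inhibition.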

[5] = NCI Yeast Anticancer Drug Screen. Data for the rad50 strain (AID 155);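 note: 0% = growth of vehicle-only cultures of the same strain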; details: S. cerevisiae rad50 strain growth inhibition, active compounds read high
How it was run: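 Growth of the mutant yeast was measured after compound exposure and referenced to vehicle-treated cultures.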

[6] = NCI Yeast Anticancer Drug Screen. Data for the mec2-1 strain (AID 157); details: S. cerevisiae mec2-1 strain, active compounds read high
How it was run: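 Compounds were applied to mec2-1 yeast cells. Their growth was then compared with that of vehicle-treated cultures to give growth inhibition.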

[7] = NCI Yeast Anticancer Drug Screen. Data for the rad14 strain (AID 159);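 note: 0% = growth of vehicle-treated control cultures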; details: S. cerevisiae rad14 strain growth inhibition, active compounds read high
How it was run: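 Here, inhibition of yeast growth was measured after compound exposure, using a strain with a genetic defect in DNA damage repair and vehicle-treated cultures as the reference.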

[8] = NCI Yeast Anticancer Drug Screen. Data for the sgs1 mgt1 strain (AID 161);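 note: 0% = growth of cultures given vehicle only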; details: S. cerevisiae sgs1 mgt1 strain, active compounds read high
How it was run: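 Compounds are added to genetically altered yeast, and growth is compared with cultures given vehicle alone to give percent inhibition.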

[9] = NCI Yeast Anticancer Drug Screen. Data for the CLN2oe strain (AID 163);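 note: 0% = growth of vehicle-only control cultures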; details: S. cerevisiae CLN2oe strain, active compounds read high
How it was run: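 Cells of an engineered yeast line with disturbed cell-cycle regulation are treated with compound. Inhibition of growth is then calculated relative to the vehicle-treated reference.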

[10] = NCI Yeast Anticancer Drug Screen. Data for the cln2 rad14 strain (AID 165);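 note: 0% = growth equal to vehicle treated cultures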; details: S. cerevisiae cln2 rad14 strain, active compounds read high
How it was run: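 Strain: cln2 rad14 yeast, altered in cell cycle control and DNA damage repair. Read-out: growth inhibition vs vehicle.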

[11] = NCI Yeast Anticancer Drug Screen. Data for the bub3 strain (AID 167); details: S. cerevisiae bub3 mutant strain, active compounds read high
How it was run: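 Whole-cell yeast assay. The mutant strain was incubated with compounds, and growth inhibition was determined by comparison with vehicle-treated cells.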

[12] = NCI Yeast Anticancer Drug Screen. Data for the wt2 strain (AID 169);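 note: 0% = growth of vehicle-treated yeast cultures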; details: S. cerevisiae wt2 strain growth inhibition, active compounds read high
How it was run: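 Growth of compound-treated yeast is measured and expressed as inhibition relative to vehicle-only controls.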

[13] = NCI Yeast Anticancer Drug Screen. Data for the mlh1 rad18 strain (AID 175); details: S. cerevisiae mlh1 rad18 strain growth inhibition, active compounds read high
How it was run: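 A repair-deficient yeast strain is exposed to test compound, and growth is scored relative to vehicle-treated controls.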

[14] = NCI Yeast Anticancer Drug Screen. Data for the rad18 strain (AID 177); details: S. cerevisiae rad18 mutant growth inhibition, active compounds read high
How it was run: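 DNA-repair-defective yeast; compound treatment; growth inhibition scored against vehicle.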

[15] = NCI Yeast Anticancer Drug Screen. Data for the mlh1 strain (AID 171);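 note: 0% = growth of vehicle-treated control cultures of the same strain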; details: S. cerevisiae mlh1 strain growth inhibition, active compounds read high
How it was run: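 Test agents were incubated with yeast bearing a defined DNA damage repair or cell cycle control alteration; values are growth inhibition normalised to vehicle-treated cultures.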

[16] = NCI Yeast Anticancer Drug Screen. Data for the sgs1 strain (AID 173);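 note: 0% = growth of vehicle-only control cultures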; details: S. cerevisiae sgs1 mutant, active compounds read high
How it was run: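 Strain with an altered DNA repair or cell cycle pathway exposed to compound. Growth then measured. Value = inhibition versus vehicle control.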

[17] = at 5.0 µM (retest, dose inferred, filed as 0.5)
[18] = at 50.0 µM (retest, dose inferred, filed as 5.0)

Measured: growth inhibition

COc1ccc2c(c1)[nH]c1c(/C=C/c3ccccc3)nccc12
inactive: [1]; at 1.2 µM 9% | [1]; at 3.7 µM -8% | [1]; at 11.0 µM -2% | [1]; at 33.0 µM 50% | [2]; at 1.2 µM -34% | [2]; at 3.7 µM -32% | [2]; at 11.0 µM -18% | [2]; at 33.0 µM 41% | [3]; at 1.2 µM 0% | [3]; at 3.7 µM 7% | [3]; at 11.0 µM 13% | [3]; at 33.0 µM 46% | [4]; at 1.2 µM 9% | [4]; at 3.7 µM 3% | [4]; at 11.0 µM 18% | [5]; at 1.2 µM 31% | [5]; at 3.7 µM 29% | [5]; [17] 44% | [5]; at 11.0 µM 23% | [6]; at 1.2 µM -9% | [6]; at 3.7 µM -6% | [6]; [17] 42% | [6]; at 11.0 µM 1% | [7]; at 1.2 µM -29% | [7]; at 3.7 µM -25% | [7]; at 11.0 µM -22% | [8]; [17] -28% | [9]; at 1.2 µM -15% | [9]; at 3.7 µM -23% | [9]; at 11.0 µM -38% | [9]; at 33.0 µM 63% | [10]; [17] 40% | [11]; at 1.2 µM 12% | [11]; at 3.7 µM 19% | [11]; [17] -24% | [11]; at 11.0 µM 27% | [11]; at 33.0 µM 48% | [12]; at 1.2 µM -36% | [12]; at 3.7 µM -29% | [12]; at 11.0 µM -30% | [12]; at 33.0 µM 68% | [13]; [17] 29% | [14]; at 1.2 µM 11% | [14]; at 3.7 µM 0% | [14]; at 11.0 µM 6% | [14]; at 33.0 µM 67%
active: [1]; at 100.0 µM 97% | [2]; at 100.0 µM 97% | [3]; at 100.0 µM 78% | [4]; at 33.0 µM 94% | [4]; at 100.0 µM 98% | [5]; at 33.0 µM 78% | [5]; [18] 93% | [5]; at 50.0 µM 89.5% | [5]; at 100.0 µM 96% | [6]; at 33.0 µM 75% | [6]; [18] 93% | [6]; at 50.0 µM 92.1% | [6]; at 100.0 µM 98% | [7]; at 33.0 µM 71% | [7]; at 100.0 µM 97% | [8]; [18] 80% | [8]; at 50.0 µM 92.5% | [9]; at 100.0 µM 98% | [10]; [18] 74% | [10]; at 50.0 µM 70.7% | [11]; [18] 82% | [11]; at 50.0 µM 87.8% | [11]; at 100.0 µM 98% | [12]; at 100.0 µM 97% | [13]; [18] 95% | [13]; at 50.0 µM 89.5% | [14]; at 100.0 µM 97%

CC[C@@]1(OC(=O)CCC(=O)O)C(=O)OCc2c1cc1n(c2=O)Cc2cc3ccccc3nc2-1
inactive: [2]; at 1.2 µM 4% | [2]; at 3.7 µM -2% | [2]; at 11.0 µM 7% | [2]; at 33.0 µM 57% | [3]; at 1.2 µM 14% | [3]; at 3.7 µM 47% | [4]; at 1.2 µM -6% | [4]; at 3.7 µM -2% | [4]; at 11.0 µM 9% | [4]; at 33.0 µM 59% | [6]; at 1.2 µM 6% | [6]; at 3.7 µM 6% | [6]; [17] 11% | [6]; at 11.0 µM 66% | [7]; at 1.2 µM 14% | [7]; at 3.7 µM -2% | [7]; at 11.0 µM 31% | [7]; at 33.0 µM 69% | [8]; [17] 30% | [9]; at 1.2 µM 10% | [9]; at 3.7 µM 21% | [9]; at 11.0 µM 33% | [10]; [17] 5% | [10]; at 50.0 µM 37.5% | [11]; at 1.2 µM -15% | [11]; at 3.7 µM -11% | [11]; [17] 16% | [11]; at 11.0 µM 4% | [11]; at 33.0 µM 62% | [11]; at 50.0 µM 64.2% | [12]; at 1.2 µM -13% | [12]; at 3.7 µM -19% | [12]; at 11.0 µM -7% | [12]; at 33.0 µM 69% | [15]; at 1.2 µM -9% | [15]; at 3.7 µM -7% | [15]; at 11.0 µM 2% | [16]; at 1.2 µM 18% | [16]; at 3.7 µM 21% | [16]; at 11.0 µM 31% | [13]; [17] 16% | [14]; at 1.2 µM 6% | [14]; at 3.7 µM 10% | [14]; at 11.0 µM 27% | [14]; at 33.0 µM 68%
active: [1]; at 1.2 µM 78% | [1]; at 3.7 µM 87% | [1]; at 11.0 µM 92% | [1]; at 33.0 µM 95% | [1]; at 100.0 µM 94% | [2]; at 100.0 µM 90% | [3]; at 11.0 µM 79% | [3]; at 33.0 µM 85% | [3]; at 100.0 µM 89% | [4]; at 100.0 µM 89% | [5]; at 1.2 µM 79% | [5]; at 3.7 µM 86% | [5]; [17] 85% | [5]; at 11.0 µM 91% | [5]; at 33.0 µM 94% | [5]; [18] 94% | [5]; at 50.0 µM 80.7% | [5]; at 100.0 µM 94% | [6]; at 33.0 µM 89% | [6]; [18] 94% | [6]; at 50.0 µM 85.9% | [6]; at 100.0 µM 94% | [7]; at 100.0 µM 89% | [8]; [18] 91% | [8]; at 50.0 µM 76.3% | [9]; at 33.0 µM 73% | [9]; at 100.0 µM 87% | [10]; [18] 72% | [11]; [18] 89% | [11]; at 100.0 µM 86% | [12]; at 100.0 µM 87% | [15]; at 33.0 µM 70% | [15]; at 100.0 µM 83% | [16]; at 33.0 µM 80% | [16]; at 100.0 µM 88% | [13]; [18] 85% | [14]; at 100.0 µM 81%
